In PubChem BioAssay (NCATS):
Several values for one entry are separate records, joined by “and”; a condition that tells them apart may be missing. Equal values may be shown once. Results filed as inconclusive are left out. Activity calls are given as the source filed them. Unless noted, the call rests on the fitted dose curve; in most records, active means well fitted curve in either direction with a large enough effect (not every such curve was filed as active); inconclusive means small, poorly fitted or top-dose-only effect, or another doubt; inactive means flat fitted curve, though single readings scatter.

Columns and labels:
[1] = AP1 Signaling Pathway (AID 357); settings: ME-180 AP-1-bla reporter, EGF-induced, beta-lactamase ratio, 5 h; series mostly up to 17.2 µM;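 further: ME-180 reporter cells stimulated with EGF at its EC50 level; on the % scale 0 is the no-effect control and ±100 the full control effect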
In short: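 Read-out was the 460nm/530nm emission ratio (excitation 405nm) after CCF4 loading for 2.5 hours at room temperature. Cells carried an AP-1-driven beta-lactamase reporter, were stimulated with EC50 EGF plus compound for 5 hours, and AC50 values came from titrations.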

[2] = biological target: Cytochrome P450 1A2 (Homo sapiens) (UniProt P05177); assay: p450-cyp1a2 (AID 410; calls by dose curve; further: potency means the concentration at half of the fitted maximal effect;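 on activity change, negative = inhibition: -100% = full effect of reference inhibitor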); settings: recombinant CYP1A2, luciferin-ME demethylation, luminescence; series mostly up to 57 µM
Chain of Cytochrome P450 1A2 (Homo sapiens) (P05177 whole entry, looked up): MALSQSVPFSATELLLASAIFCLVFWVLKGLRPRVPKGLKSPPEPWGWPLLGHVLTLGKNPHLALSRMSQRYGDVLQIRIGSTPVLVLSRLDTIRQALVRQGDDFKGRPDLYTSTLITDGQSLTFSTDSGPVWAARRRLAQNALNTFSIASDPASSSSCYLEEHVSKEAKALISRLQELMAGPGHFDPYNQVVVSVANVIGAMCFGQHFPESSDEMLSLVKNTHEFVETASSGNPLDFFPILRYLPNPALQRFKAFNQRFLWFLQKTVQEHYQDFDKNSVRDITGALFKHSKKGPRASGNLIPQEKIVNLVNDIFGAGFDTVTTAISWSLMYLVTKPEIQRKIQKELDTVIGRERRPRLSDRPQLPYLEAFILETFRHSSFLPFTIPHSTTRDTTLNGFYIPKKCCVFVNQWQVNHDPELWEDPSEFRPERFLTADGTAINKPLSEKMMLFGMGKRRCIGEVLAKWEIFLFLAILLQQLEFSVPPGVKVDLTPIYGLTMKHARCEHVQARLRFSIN
In short: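 20nM CYP1A2 with 100uM Luciferin-ME (at Km) in 100mM KPO4; compound preincubated 10 min, NADPH regeneration added, 60 min at room temperature. Luciferin quantified by luminescence after detection reagent; normalized to 57 uM furafylline.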

[3] = NFAT Signaling Pathway (AID 444); settings: Jurkat NFAT-bla M1, carbachol, beta-lactamase ratio, 5 h;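 further: carbachol stimulus at about its EC50 of 1 µM final; on the % scale 0 is the no-effect control and ±100 the full control effect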
In short: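 Jurkat cells carrying an NFAT-driven β-lactamase reporter and co-transfected muscarinic M1 receptor were treated with compound plus carbachol (1 uM final, an EC50 level) for 5 h at 37 °C. CCF4 loading followed for 1 h at RT; 460/530 nm ratio gave %activity.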

[4] = Stat Signaling Pathway (AID 446); settings: ME-180 SIE beta-lactamase reporter, IL-6 stimulated, 5 h; series mostly up to 17.2 µM;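 further: ME-180 cervical cancer cells given 40 pM IL-6 alongside compound; SIE-controlled beta-lactamase reporter measured as 460/530 nm FRET emission ratio; on the % scale 0 is the no-effect control and ±100 the full control effect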
In short: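 ME-180 cells carrying a SIE-driven beta-lactamase reporter are stimulated with 40 pM IL-6 for 5 h at 37C in the presence of compound. The 460/530 nm FRET substrate ratio is read after 2.5 h at RT. Data are normalised to 300 pM IL-6 and to 125 nM JAK inhibitor controls.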

[5] = biological target: Glucocorticoid receptor (Homo sapiens) (UniProt P04150); assay: GR-GFP Redistribution (AID 450;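 active means compounds whose dose series gives a full or clear partial fitted curve of increased nuclear translocation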; further: potency means the concentration at half of the fitted maximal effect); settings: U2OS GR-GFP nuclear translocation, laser cytometry, 2 h
Chain of Glucocorticoid receptor (Homo sapiens) (P04150 whole entry, looked up, the tested form may be a part): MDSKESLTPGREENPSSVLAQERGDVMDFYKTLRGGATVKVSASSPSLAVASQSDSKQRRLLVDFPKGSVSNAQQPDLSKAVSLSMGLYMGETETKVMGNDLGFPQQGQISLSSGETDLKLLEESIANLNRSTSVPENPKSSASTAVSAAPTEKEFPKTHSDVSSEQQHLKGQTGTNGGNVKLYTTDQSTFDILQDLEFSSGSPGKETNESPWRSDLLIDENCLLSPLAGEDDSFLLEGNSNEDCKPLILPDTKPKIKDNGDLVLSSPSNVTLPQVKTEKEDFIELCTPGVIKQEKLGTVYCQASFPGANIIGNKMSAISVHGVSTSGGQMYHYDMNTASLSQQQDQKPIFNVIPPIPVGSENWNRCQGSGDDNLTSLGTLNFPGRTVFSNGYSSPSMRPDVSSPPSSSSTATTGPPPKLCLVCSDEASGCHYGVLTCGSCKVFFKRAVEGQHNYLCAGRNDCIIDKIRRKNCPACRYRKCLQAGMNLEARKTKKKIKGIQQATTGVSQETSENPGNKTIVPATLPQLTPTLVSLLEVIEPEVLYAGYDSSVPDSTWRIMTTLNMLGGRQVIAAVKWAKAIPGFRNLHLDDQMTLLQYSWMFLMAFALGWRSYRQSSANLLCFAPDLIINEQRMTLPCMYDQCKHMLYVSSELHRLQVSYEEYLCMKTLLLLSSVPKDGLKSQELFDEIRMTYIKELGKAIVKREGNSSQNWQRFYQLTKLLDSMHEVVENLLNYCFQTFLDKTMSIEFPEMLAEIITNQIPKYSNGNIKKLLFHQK

[6] = biological target: Glucocorticoid receptor (Homo sapiens) (UniProt P04150); assay: GR-EFC Redistribution (AID 451; calls by dose curve; further: potency means the concentration at half of the fitted maximal effect); settings: CHO-K1 GR-EFC translocation, beta-gal luminescence, 2 h
In short: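 CHO-K1 cells stably expressing nuclear-localized β-gal enzyme acceptor and GR fused C-terminally to the enzyme donor fragment; ligand-driven nuclear translocation restores β-gal by complementation. Compounds titrated up to 46 uM final, 2 h at 37 °C; luminescence read.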

[7] = biological target: Mitogen-activated protein kinase 10 (Mus musculus) (UniProt Q61831); assay: JNK3 AlphaScreen Assay (AID 530); settings: JNK3 lysate, c-Jun phosphorylation; series mostly up to 57.1 µM;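 further: kinase came from lysate of stimulated human HepG2 cells; signal reports phosphorylation of biotinylated GST-cJun 1-79 at Ser73 with 10 µM ATP; on the % scale 0 is the no-effect control and ±100 the full control effect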
In short: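 Inhibitors reduce antibody binding to phosphorylated biotin-cJun, lowering AlphaScreen luminescence. Lysates from HepG2 cells pre-activated by IL-1beta plus TNF-alpha supplied JNK3; compounds were titrated.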

[8] = Cell Viability - BJ (AID 421; calls by dose curve;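 further: potency means the concentration at half of the fitted maximal effect; cells exposed to compound for 40 hours at 37 °C before readout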); settings: BJ fibroblast viability, qHTS
In short: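 Normal human BJ foreskin fibroblasts, 1500/well in complete medium, treated 40 hr at 37 °C. Cellular ATP by CellTiter-Glo luminescence; normalized to DMSO and 100 uM tamoxifen, AC50 from Hill fit.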

[9] = Cell Viability - Jurkat (AID 426;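 active means dose-dependent loss of cell ATP signal giving a full or clear fitted curve, ranked by lower potency value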; further: potency means the concentration at half of the fitted maximal effect); settings: qHTS
In short: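 Jurkat (Clone E6-1) cells, 5000/well in complete medium, exposed to compounds for 40 hr at 37C; intracellular ATP measured by CellTiter-Glo luminescence after 20 min at room temperature. AC50 from Hill fits.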

[10] = Cell Viability - Hek293 (AID 427;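 active means compounds whose dose-response curve shows a full or clear partial loss of cell viability, called from curve shape rather than a numeric limit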;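 further: potency means the concentration at half of the fitted maximal effect; cells exposed to compound for 40 hours at 37 °C before reading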); settings: qHTS
In short: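 HEK293 cells in complete medium were exposed to compound for 40 hr at 37 °C, then cellular ATP was read by CellTiter-Glo luminescence. Data were normalized to DMSO (basal) and 100 uM tamoxifen (100% inhibition), and AC50 came from Hill fits.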

[11] = Cell Viability - HepG2 (AID 433; calls by dose curve;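 further: potency means the concentration at half of the fitted maximal effect; potency for ATP loss meaning cytotoxicity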); settings: qHTS
In short: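 Cytotoxicity read as ATP loss (CellTiter-Glo luminescence) after 40 hr compound exposure of HepG2, 1500 cells/well, 37 °C. AC50 by Hill equation; 0% set by DMSO, 100% inhibition by 100 uM tamoxifen.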

[12] = Cell Viability - MRC5 (AID 434; calls by dose curve;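 further: potency means the concentration at half of the fitted maximal effect; potency reflects cytotoxicity seen as loss of intracellular ATP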); settings: MRC5 lung fibroblast viability, qHTS
In short: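 MRC5 normal human lung fibroblasts (1500/well) were treated with compounds for 40 hr at 37 °C in complete medium, and viable cells were measured as intracellular ATP by CellTiter-Glo luminescence. AC50 came from Hill fits, normalized to DMSO and 100 uM tamoxifen.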

[13] = Cell Viability - SK-N-SH (AID 435; calls by dose curve; further: potency means the concentration at half of the fitted maximal effect); settings: SK-N-SH neuroblastoma cell viability qHTS
In short: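 qHTS cytotoxicity: CellTiter-Glo ATP luminescence after 40 h compound exposure of human neuroblastoma SK-N-SH cells at 37 °C. AC50 derived by Hill-equation fitting, with DMSO as basal and 100 uM tamoxifen as full inhibition.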

[14] = Cell Viability - N2a (AID 540; active means well fitted curve in the direction sought with a large enough effect; an effect the other way counts as inactive or inconclusive;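 further: plate controls were DMSO alone for no effect and tamoxifen control for full effect; nearly all actives have a fitted effect of over 45% in size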); settings: N2a mouse neuroblastoma cell viability; activity change, negative = cytotoxicity: at 92.2 µM (top of the series)
In short: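 Mouse neuroblastoma N2a cells, 1500/well, exposed to compounds 40 h at 37 °C in complete medium. Viability measured as cellular ATP by CellTiter-Glo luminescence; AC50 from Hill fits of concentration-response.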

[15] = Cell Viability - NIH 3T3 (AID 541; active means well fitted curve in the direction sought with a large enough effect; an effect the other way counts as inactive or inconclusive;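 further: plate controls were DMSO alone for no effect and tamoxifen positive control for full effect; nearly all actives have a fitted effect of over 25% in size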); settings: NIH 3T3 cell viability, qHTS; activity change, negative = cytotoxicity: at 92.2 µM (top of the series)
In short: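 Mouse NIH 3T3 fibroblasts, 1000 cells/well, rested 5 hr at 37 °C, then exposed to compound for 40 hr at 37 °C in complete medium. Viability read as intracellular ATP by CellTiter-Glo luminescence; AC50 from Hill-equation fits of concentration-response data.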

[16] = Cell Viability - HUV-EC-C (AID 542; active means well fitted curve in the direction sought with a large enough effect; an effect the other way counts as inactive or inconclusive; further: on the % scale 0 is the no-effect control and ±100 the full control effect; nearly all actives have a fitted effect of over 35% in size); settings: HUV-EC-C endothelial cell viability, qHTS; series mostly up to 92.2 µM
In short: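 HUV-EC-C human vascular endothelial cells, 1000/well, exposed to compound for 40 hr at 37 °C in complete medium. Intracellular ATP was read by CellTiter-Glo luminescence. AC50 came from Hill-equation fits of concentration-response data.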

[17] = Cell Viability - H-4-II-E (AID 543; active means well fitted curve in the direction sought with a large enough effect; an effect the other way counts as inactive or inconclusive; further: on the % scale 0 is the no-effect control and ±100 the full control effect; nearly all actives have a fitted effect of over 35% in size); settings: H-4-II-E rat hepatoma viability; series mostly up to 92.2 µM
In short: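 Rat hepatoma H-4-II-E cells, 1500 per well, treated 40 h at 37 °C in complete medium. Cellular ATP read by CellTiter-Glo luminescence; AC50 from Hill fits of concentration-response.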

[18] = Cell Viability - SH-SY5Y (AID 544; active means well fitted curve in the direction sought with a large enough effect; an effect the other way counts as inactive or inconclusive;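 further: 0% = DMSO alone and -100% = 100 µM tamoxifen; nearly all actives have a fitted effect of over 55% in size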); settings: SH-SY5Y neuroblastoma cell viability; viability change, negative = cytotoxic: at 92.2 µM (top of the series)
In short: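 SH-SY5Y human neuroblastoma cells (1500/well) incubated 5 h, then compound-treated 40 h at 37 °C in complete medium. Viability read as intracellular ATP by CellTiter-Glo luminescence after 20 min; AC50 from Hill-equation fits of qHTS concentration-response.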

[19] = Cell Viability - Renal Proximal Tubule (AID 545; active means well fitted curve in the direction sought with a large enough effect; an effect the other way counts as inactive or inconclusive;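 further: 0% = DMSO only and -100% = 100 µM tamoxifen; nearly all actives have a fitted effect of over 40% in size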); settings: renal proximal tubule cells viability, primary cells of rat origin; series mostly up to 91.7 µM
In short: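 Viability taken as intracellular ATP (CellTiter-Glo luminescence) after 40 hr, 37 °C compound treatment of primary proximal tubule cells from rat kidney, 1000 cells/well; Hill-equation fits of qHTS concentration-response data gave AC50.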

O=C1N(c2ccccc2)c2ccccc2C1(Cc1ccncc1)Cc1ccncc1
inactive: outcome [1] | activity change, negative = inhibition ([3]; at 38 µM (top of the series)) -6.55% | outcome [4] | Potency [5] > 46 µM | Potency [6] > 46 µM | outcome [7]
active: Potency [2] 15.8 µM

Cc1cn([C@H]2C=C[C@@H](CO)O2)c(=O)[nH]c1=O
inactive: outcome [1] | Potency [8] > 92 µM | Potency [9] > 92 µM | Potency [10] > 92 µM | Potency [11] > 92 µM | Potency [12] > 92 µM | Potency [13] > 92 µM | activity change, negative = inhibition ([3]; at 17.2 µM (top of the series)) 6.73% | outcome [4] | outcome [7] | activity change, negative = cytotoxicity [14] 11.8% and 9.96% | Potency [15] | outcome [16] | Potency [17] | Potency [18] | Potency [19]

CN(C)C(=O)C(CCN1CCC(O)(c2ccc(Cl)cc2)CC1)(c1ccccc1)c1ccccc1
inactive: outcome [1] | activity change, negative = inhibition ([3]; at 17.2 µM (top of the series)) -23.1% | activity change, negative = inhibition ([3]; at 38 µM (top of the series)) -13.2% | outcome [4] | Potency [5] > 46 µM and > 20.6 µM | Potency [6] > 46 µM and > 20.6 µM | outcome [7]

CN1CCC(=C2c3ccccc3C=Cc3ccccc32)CC1
active: activity change, negative = inhibition ([3]; at 17.2 µM (top of the series)) -67.8%
inactive: outcome [1] | Potency [2] | outcome [4] | Potency [5] > 46 µM and > 20.6 µM | Potency [6] > 46 µM and > 20.6 µM | outcome [7]

O=C(Nc1ccc([N+](=O)[O-])cc1Cl)c1cc(Cl)ccc1O
active: Potency [2] 3.98 µM and 1.26 µM | activity change, negative = inhibition ([3]; at 17.2 µM (top of the series)) -101% | activity change, negative = inhibition ([3]; at 38 µM (top of the series)) -89.8%
inactive: outcome [1] | Potency [5] > 46 µM and > 20.6 µM | Potency [6] > 46 µM and > 20.6 µM | outcome [7]

NCCCCCC(=O)O
inactive: outcome [1] | Potency [2] | activity change, negative = inhibition ([3]; at 17.2 µM (top of the series)) -9.25% | activity change, negative = inhibition ([3]; at 38 µM (top of the series)) 21.3% | outcome [4] | Potency [5] > 46 µM and > 20.6 µM | Potency [6] > 46 µM and > 20.6 µM | outcome [7]

Cn1c(=O)c2c(ncn2C)n(C)c1=O
inactive: outcome [1] | Potency [2] | Potency [8] > 92 µM | Potency [9] > 92 µM | Potency [10] > 92 µM | Potency [11] > 92 µM | Potency [12] > 92 µM | Potency [13] > 92 µM | activity change, negative = inhibition ([3]; at 38 µM (top of the series)) 3.94% | outcome [4] | Potency [5] > 46 µM | Potency [6] > 46 µM | outcome [7] | activity change, negative = cytotoxicity [14] 4.95% | Potency [15] | outcome [16] | Potency [17] | Potency [18] | Potency [19]

CN1CCC(=C2c3ccccc3CC(=O)c3sccc32)CC1
active: activity change, negative = inhibition ([3]; at 17.2 µM (top of the series)) -94.3%
inactive: outcome [1] | Potency [2] | outcome [4] | Potency [5] > 46 µM and > 20.6 µM | Potency [6] > 46 µM and > 20.6 µM | outcome [7]

N[C@@H](Cc1c[nH]c2ccc(O)cc12)C(=O)O
inactive: outcome [1] | Potency [2] | Potency [8] > 92 µM | Potency [10] > 92 µM | Potency [11] > 92 µM | Potency [12] > 92 µM | activity change, negative = inhibition ([3]; at 38 µM (top of the series)) -5.52% | outcome [4] | Potency [5] > 46 µM | Potency [6] > 46 µM | outcome [7] | activity change, negative = cytotoxicity [14] -0.161% | Potency [15] | outcome [16] | Potency [17] | Potency [19]

CS(=O)(=O)Nc1ccc([N+](=O)[O-])cc1Oc1ccccc1
active: Potency [2] 15.8 µM and 12.6 µM
inactive: outcome [1] | activity change, negative = inhibition ([3]; at 17.2 µM (top of the series)) -5.4% and -1.94% | outcome [4] | outcome [7]

NCCS(=O)(=O)O
inactive: outcome [1] | Potency [8] > 92 µM | Potency [9] > 92 µM | Potency [10] > 92 µM | Potency [11] > 92 µM | Potency [12] > 92 µM | Potency [13] > 92 µM | activity change, negative = inhibition ([3]; at 38 µM (top of the series)) 3.83% | outcome [4] | Potency [5] > 46 µM | Potency [6] > 46 µM | outcome [7] | activity change, negative = cytotoxicity [14] -1.66% | Potency [15] | outcome [16] | Potency [17] | Potency [18] | Potency [19]

CC[N+](CC)(CC)CCOc1cccc(OCC[N+](CC)(CC)CC)c1OCC[N+](CC)(CC)CC
inactive: outcome [1] | Potency [2] | activity change, negative = inhibition ([3]; at 17.2 µM (top of the series)) -15.9% | activity change, negative = inhibition ([3]; at 38 µM (top of the series)) -22% | outcome [4] | Potency [5] > 46 µM and > 20.6 µM | Potency [6] > 46 µM and > 20.6 µM | outcome [7]
